An excerpt weighted towards active compounds, which were near 3.5% of everything screened.
TEAD-YAP block: TEAD-YAP interaction inhibition | inhibition, % at 9.12 µM | AID 1259422 | 640,000 tested, 1.4% active | HEK-TIYL cells, TEAD-Gal4/YAP UAS-luciferase luminescence; in the data active = inhibition above about 32%;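 note: 0% = median of test compound wells and 100% = reference inhibitor wells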
MITF inh: human MITF inhibition, primary screen; O75030; AlphaScreen MITF homodimerization, bead proximity signal; inhibition, % at 2.6 µM; 650,000 tested, 0.91% active; in the data active = inhibition above about 50%;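 note: 0% = vehicle wells with protein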
Target sequence (O75030 whole entry, looked up): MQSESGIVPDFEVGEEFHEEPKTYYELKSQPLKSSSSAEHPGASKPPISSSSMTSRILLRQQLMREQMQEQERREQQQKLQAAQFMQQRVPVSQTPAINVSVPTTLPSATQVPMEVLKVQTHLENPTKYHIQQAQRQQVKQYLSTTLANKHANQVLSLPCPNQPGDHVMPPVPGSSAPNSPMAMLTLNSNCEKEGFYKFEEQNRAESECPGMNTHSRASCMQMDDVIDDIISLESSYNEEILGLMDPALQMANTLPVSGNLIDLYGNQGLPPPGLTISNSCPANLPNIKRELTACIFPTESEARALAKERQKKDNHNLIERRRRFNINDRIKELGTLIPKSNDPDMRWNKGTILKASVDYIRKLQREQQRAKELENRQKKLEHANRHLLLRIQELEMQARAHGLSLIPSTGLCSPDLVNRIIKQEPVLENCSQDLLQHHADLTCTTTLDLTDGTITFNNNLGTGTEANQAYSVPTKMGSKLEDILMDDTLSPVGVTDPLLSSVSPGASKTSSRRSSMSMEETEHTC
FBW7 activator: human FBW7 E3 ligase activation, primary screen. Q969H0. AlphaScreen FBW7–phospho-cyclin E peptide binding, activator screen. normalized activity (activation), % at 26.1 µM. 650,000 tested, 0.13% active; in the data active = normalized activity above about 1.9%;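 note: purified mutant Fbw7 with reduced substrate affinity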
GPR151 ag: activates the human receptor GPR151; Q8TDV0; PathHunter beta-arrestin GPR151 cells, luminescence; AID 1508602; 650,000 tested, 1% active; activation, % at 11.2 µM; in the data active = activation above about 4.9%;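 note: 0% = median of compound wells and 100% = cells with positive control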
Numbers without * were called inactive.

SMILES	TEAD-YAP block	MITF inh	FBW7 activator	GPR151 ag
COc1ccc(/C=C2/C(=O)NC(=O)N(c3ccc(C(C)C)cc3)C2=O)cc1O	-7.3	2.1	1.9*	-1.0
O=c1c(CN2CCSCC2)coc2ccccc12	3.4	14.0	0.7	0.5
OC(COc1ccccc1)CN1CCN(CC(O)COc2ccccc2)CC1 (stereo not given)	9.5	-9.8	-0.1	0.1
c1cnc2ccc(Nc3nc4ncnc(Nc5ccc(N6CCOCC6)cc5)c4[nH]3)cc2c1	36.1*	5.2	3.9*	-1.8
CC(CCO)NC(=O)/C=C/c1ccccc1[N+](=O)[O-] (stereo not given)	-6.0	3.1	0.7	0.2
COc1ccc(Cl)cc1C(=O)Nc1nc2ccc(S(C)(=O)=O)cc2s1	-3.3	5.5	0.1	-0.6
CC12CCC(C(=O)Nc3ccc4c(c3)OCCO4)(CC1=O)C2(C)C (stereo not given)	62.3*	2.1	-0.2	-0.4
CN(C)S(=O)(=O)N1CCC(Oc2cccc(C(=O)NC3CCCCC3)c2)CC1	43.3*	-0.7	0.1	1.3
CC(C)(C)c1ccc(-c2noc(CCC(=O)NC3CCCC3)n2)cc1	64.0*	8.0	-0.1	0.7
COc1cc(Br)c(Nc2nc(-c3c(C)nc4sccn34)cs2)c(Br)c1	7.6	-14.7	0.0	-0.5
CN1CC[C@@H](Oc2ccnc(C(=O)Nc3ccc4[nH]ncc4c3)c2)C1	65.7*	11.0	0.1	0.0
Cc1cncc2cccc(NC3CCN(C(=O)C(N)c4ccc(Cl)cc4)CC3)c12 (stereo not given)	-8.7	13.7	-0.2	-0.5
Cc1ccc(S(=O)(=O)N2CCN(Cc3cccc4ccccc34)CC2)cc1	-3.7	44.1	-0.1	-1.5
CCCS(=O)(=O)c1ncc(Cl)c(C(=O)Nc2ccc(OC)cc2)n1	33.7*	16.0	1.0	-2.0
CCOC(=O)C1CCN(c2c(NCc3ccc(N(C)C)cc3)c(=O)c2=O)CC1	0.9	5.3	0.0	0.9
CCCn1c(=O)c(C(=O)Nc2cccc(C)c2C)c(O)c2ccccc21	-18.1	-14.1	-0.1	-1.0
CN=c1scc(C)n1/N=C/c1ccc2c(c1)OCO2	15.5	13.8	-0.3	-6.8
O=C1c2cccc3cccc(c23)C(=O)N1CCNCCO	63.9*	-10.6	0.2	0.5
O=C(Nn1c(-c2cccc(Cl)c2)nc2ccccc2c1=O)c1ccc(Cl)c([N+](=O)[O-])c1	5.2	6.8	0.0	-0.3
O=C(NCc1ccccc1)c1nn2c(C(F)(F)F)cc(-c3ccc(Br)o3)nc2c1Br	0.4	-4.7	-0.1	-0.3
CC(C)(C)c1csc(NC(=O)c2ccc(S(=O)(=O)N3CCOCC3)cc2)n1	36.1*	16.8	0.1	2.3
CCOC(=O)c1sc(N)c(C#N)c1CSc1nnc(-c2ccc(OC)c(OC)c2)o1	43.5*	-2.3	-0.2	-0.7
Cc1cncc2cccc(NC3CCCN(C(=O)[C@H](C)O)C3)c12 (stereo not given in full)	62.5*	3.6	-0.5	-0.2
CSc1nnc(NC(=O)c2ccc(C)cc2)s1	76.1*	-0.1	-0.1	-5.6
O=C(Nc1ccc(S(=O)(=O)C(F)F)cc1)c1cc(F)c(F)c(F)c1F	36.9*	8.4	0.1	-0.1
SMILES	TEAD-YAP block	MITF inh	FBW7 activator	GPR151 ag
Cc1ccc(-n2c(-c3ccco3)n[nH]c2=S)cc1C	-5.4	1.5	0.1	1.0
COc1ccc(CCNc2nnc(Sc3nnnn3-c3ccccc3)s2)cc1OC	54.2*	0.6	-0.1	1.2
Cc1noc(C)c1-c1cccc(C(=O)NCCCN2CCCC2=O)n1	4.3	3.9	0.2	0.2
Cc1c(Cl)cccc1S(=O)(=O)N1CCC(n2nnc3ccccc32)CC1	-0.3	14.4	0.0	-0.2
O=c1cc(CN2CCN(c3ccccc3O)CC2)c2cc(O)c(O)cc2o1	-4.5	89.7*	0.2	-0.4
C=CCN(CC=C)C1=NS(=O)(=O)c2ccccc21	1.1	-9.2	-0.1	0.2
c1ccc2c(c1)CC/C2=N/Nc1ccc2ccccc2n1	74.4*	12.4	0.1	-1.1
c1ccc(CN2CCC(Nc3nc(N4CCC(N5CCOCC5)CC4)nc4c3ncn4-c3ccsc3)CC2)cc1	-0.6	-15.6	0.0	0.5
Oc1cccc(-c2cnn3c(NCc4ccco4)ccnc23)c1	88.7*	-16.6	-0.7	0.3
CCCCOc1ccccc1C(=O)NNC(=S)NC(=O)CC	-0.3	-4.8	0.2	0.0
COc1ccc(-c2[nH]nc3c2C(c2ccc(OC(=O)c4ccco4)cc2)C(C#N)=C(N)O3)cc1 (stereo not given)	0.1	-14.5	-0.4	0.1
N#CCC(=O)Nc1cccc2ccccc12	-14.6	19.7	0.2	-0.7
CCOC(=O)c1[nH]c(C)c(C(=O)Nc2ccccc2C)c1C	44.0*	-4.9	-0.2	-0.7
O=c1c(-c2ccc3c(c2)OCCO3)coc2cc(O)ccc12	55.1*	-4.7	0.7	-0.7
COC(=O)c1ccc(-n2c(/C=C/c3cccc(OC)c3OC)nc3ccccc3c2=O)cc1	-8.1	-8.3	-0.1	0.4
CCN(CC)Cc1ccc(C(=O)NCc2cnc3ccccc3c2)c(=O)[nH]1	10.5	-8.0	-0.1	0.9
COCCN(CCOC)S(=O)(=O)c1ccc(C(=O)Nc2nc(-c3ccc(C)cc3C)cs2)cc1	35.9*	-2.9	-0.3	0.8
COc1ccc(CCNc2cc(N3CCN(C)CC3)ccc2[N+](=O)[O-])cc1OC	48.0*	-0.8	-0.1	1.3
COc1cc2c(C(=O)O)c(C)n(-c3ccccc3)c2c2ccccc12	13.8	-2.3	0.1	1.8
O=C(Nc1nc(-c2ccccn2)cs1)c1ccc(S(=O)(=O)N2CCOCC2)cc1	47.8*	48.8	0.1	-1.1
Cc1ccc(C)c(CSc2nc3ccsc3c(=O)n2CCCCC(=O)O)c1	57.4*	1.6	0.0	0.4
Cc1noc(C)c1-c1nc(Nc2ccc(N3CCOCC3)cc2)c2ncn(C3CCCCC3)c2n1	-11.1	26.0	-0.2	0.8
CC(=O)c1c(C)[nH]c(C(=O)OCCCCN2C(=O)c3ccccc3C2=O)c1C	53.8*	-5.6	0.0	-0.3
O=C(NCCn1cc(SCC(=O)N2CCCCCC2)c2ccccc21)c1c(F)cccc1F	34.2*	7.2	-0.6	2.7
N#C/C(=C\c1ccc(N2CCOCC2)cc1)c1[nH]nc(N)c1C#N	38.8*	17.7	0.2	-2.1
SMILES	TEAD-YAP block	MITF inh	FBW7 activator	GPR151 ag
Cc1ccc(/C=N/NC(=O)CNc2ccccc2C)cc1	44.3*	-15.3	0.0	-1.2
COc1cc(NS(=O)(=O)c2ccc(Cl)cc2)c(OC)cc1Br	33.5*	20.7	-0.1	0.1
COCCCNc1nccn2c(-c3cccc(O)c3)cnc12	50.9*	5.3	-0.6	-0.8
Nc1ccc2nc(NC(=O)c3ccc(Cl)cc3Cl)sc2c1	69.6*	1.0	-0.1	-6.5
COCCCNC(=O)/C(C#N)=C/c1cc(C)n(-c2ccccc2)c1C	39.9*	10.0	-0.1	0.7
COc1ccccc1-n1c(=O)[nH]c2c(C(N)=O)nc(-c3cccc(O)c3)nc21	34.0*	17.9	0.0	-2.0
CC1=C(C(=O)Nc2ccc(Cl)cc2)C(c2ccccc2)C(C#N)=C(SCC(=O)Nc2ccc(Br)cc2)N1 (stereo not given)	0.0	-3.5	0.1	-0.5

Screening results from PubChem BioAssay.
